Laboratory results reported in the supplement of paper PMC11732987, “Enantioselective OTUD7B fragment discovery through chemoproteomics screening and high-throughput optimisation” (Communications Chemistry, 2025).

Legend:
Test in all cases: log2 ratio of Biotin-Ahx-Ub-VS probe labelling (fragment/DMSO); higher = less target engagement (more negative = stronger competition), active = hit call of the paper (q ≤ 0.05, log2 ratio ≤ -1)
Settings in all cases: compound concentration: 200 uM; treatment time: 3 h
USP42 = molecular target: T1, USP42 (UniProt Q9H9J4)
T1 sequence (whole entry): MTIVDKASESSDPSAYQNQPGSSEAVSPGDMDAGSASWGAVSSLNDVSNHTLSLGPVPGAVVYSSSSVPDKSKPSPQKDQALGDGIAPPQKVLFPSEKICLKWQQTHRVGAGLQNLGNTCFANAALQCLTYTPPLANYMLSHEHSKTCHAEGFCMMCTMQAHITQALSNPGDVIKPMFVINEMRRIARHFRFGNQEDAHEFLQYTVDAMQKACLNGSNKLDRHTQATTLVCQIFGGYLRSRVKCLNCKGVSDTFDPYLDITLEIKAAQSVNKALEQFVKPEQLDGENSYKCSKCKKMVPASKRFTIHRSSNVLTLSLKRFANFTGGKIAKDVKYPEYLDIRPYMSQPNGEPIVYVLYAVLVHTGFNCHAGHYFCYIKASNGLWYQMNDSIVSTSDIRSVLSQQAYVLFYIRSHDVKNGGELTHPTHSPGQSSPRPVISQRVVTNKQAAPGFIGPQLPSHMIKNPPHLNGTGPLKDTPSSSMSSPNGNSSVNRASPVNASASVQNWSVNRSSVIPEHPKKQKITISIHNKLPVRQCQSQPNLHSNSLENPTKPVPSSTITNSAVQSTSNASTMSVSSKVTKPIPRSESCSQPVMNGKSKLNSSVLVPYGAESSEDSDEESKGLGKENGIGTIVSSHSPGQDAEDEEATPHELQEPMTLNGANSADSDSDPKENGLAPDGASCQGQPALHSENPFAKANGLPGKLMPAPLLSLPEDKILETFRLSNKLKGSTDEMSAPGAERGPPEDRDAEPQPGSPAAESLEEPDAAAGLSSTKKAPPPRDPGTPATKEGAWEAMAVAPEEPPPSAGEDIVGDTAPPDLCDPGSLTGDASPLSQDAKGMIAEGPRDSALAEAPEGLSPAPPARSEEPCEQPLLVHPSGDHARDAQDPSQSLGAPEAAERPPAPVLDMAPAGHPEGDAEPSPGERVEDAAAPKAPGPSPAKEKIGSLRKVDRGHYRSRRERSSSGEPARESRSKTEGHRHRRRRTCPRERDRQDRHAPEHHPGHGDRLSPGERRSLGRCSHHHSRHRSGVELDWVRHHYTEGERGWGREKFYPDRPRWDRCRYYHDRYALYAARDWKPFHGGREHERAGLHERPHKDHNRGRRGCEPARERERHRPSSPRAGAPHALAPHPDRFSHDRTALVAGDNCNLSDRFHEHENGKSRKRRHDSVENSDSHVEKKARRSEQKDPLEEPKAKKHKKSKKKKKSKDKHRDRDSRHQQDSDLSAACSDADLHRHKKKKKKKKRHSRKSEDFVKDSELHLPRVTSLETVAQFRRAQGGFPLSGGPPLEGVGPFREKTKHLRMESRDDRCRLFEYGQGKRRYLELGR
How it was run: (§1)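 HEK293T lysate (495 µg per sample, in Tris/CHAPS/IGEPAL buffer with protease inhibitors) was exposed in triplicate for 3 h to fragment at 200 µM or to vehicle, then to Biotin-Ahx-Ub-VS at 0.5 µM final for 1 h. Labelled DUBs were enriched on NeutrAvidin, digested with LysC and trypsin, and analysed by diaPASEF LC-MS/MS. Spectronaut label-free quantities were normalised to the global median, and values are average log2 ratios of fragment over vehicle from an unpaired t-test. Only proteins with ≥2 unique peptides were used.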

USP46 = USP46 (UniProt P62068)
How it was run: as §1

USP47 = molecular target: T2, USP47 (UniProt Q96K76)
T2 sequence (whole entry): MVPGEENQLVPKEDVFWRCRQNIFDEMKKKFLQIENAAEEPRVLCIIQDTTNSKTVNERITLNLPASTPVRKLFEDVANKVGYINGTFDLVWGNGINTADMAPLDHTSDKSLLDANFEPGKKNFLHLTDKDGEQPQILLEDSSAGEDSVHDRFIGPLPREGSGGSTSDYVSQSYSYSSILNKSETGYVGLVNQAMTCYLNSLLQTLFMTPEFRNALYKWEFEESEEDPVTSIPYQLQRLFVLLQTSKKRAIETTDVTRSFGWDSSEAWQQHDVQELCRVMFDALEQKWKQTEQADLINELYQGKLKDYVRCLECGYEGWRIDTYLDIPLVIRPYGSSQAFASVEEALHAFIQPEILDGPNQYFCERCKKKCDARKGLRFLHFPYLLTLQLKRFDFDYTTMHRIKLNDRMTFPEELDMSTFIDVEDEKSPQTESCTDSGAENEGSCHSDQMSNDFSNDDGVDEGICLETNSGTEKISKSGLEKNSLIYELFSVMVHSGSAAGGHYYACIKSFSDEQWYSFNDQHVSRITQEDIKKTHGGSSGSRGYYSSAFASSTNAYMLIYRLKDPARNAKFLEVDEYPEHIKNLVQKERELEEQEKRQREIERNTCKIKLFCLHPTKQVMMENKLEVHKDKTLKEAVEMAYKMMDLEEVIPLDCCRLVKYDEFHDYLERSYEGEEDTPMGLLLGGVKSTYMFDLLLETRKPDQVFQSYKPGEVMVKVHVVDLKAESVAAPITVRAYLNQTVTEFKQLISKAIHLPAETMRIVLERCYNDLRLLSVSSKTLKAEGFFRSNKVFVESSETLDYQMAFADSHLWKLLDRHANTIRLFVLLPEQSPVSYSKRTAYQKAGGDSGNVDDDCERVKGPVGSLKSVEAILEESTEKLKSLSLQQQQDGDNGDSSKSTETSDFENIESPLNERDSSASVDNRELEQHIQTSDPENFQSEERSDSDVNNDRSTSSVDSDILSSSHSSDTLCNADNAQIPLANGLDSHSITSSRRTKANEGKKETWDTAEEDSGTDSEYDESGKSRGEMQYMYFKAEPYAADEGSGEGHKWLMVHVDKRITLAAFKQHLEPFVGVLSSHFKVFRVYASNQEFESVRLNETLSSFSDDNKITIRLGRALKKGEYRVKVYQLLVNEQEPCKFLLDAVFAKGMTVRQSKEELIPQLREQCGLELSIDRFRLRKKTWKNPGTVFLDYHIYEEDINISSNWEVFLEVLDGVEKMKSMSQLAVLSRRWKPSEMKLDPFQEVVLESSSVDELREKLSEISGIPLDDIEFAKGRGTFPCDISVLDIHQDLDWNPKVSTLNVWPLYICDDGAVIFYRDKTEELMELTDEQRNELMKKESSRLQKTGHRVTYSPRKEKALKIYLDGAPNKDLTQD
How it was run: as §1

USP48 = molecular target: T3, USP48 (UniProt Q86UV5)
T3 sequence (whole entry): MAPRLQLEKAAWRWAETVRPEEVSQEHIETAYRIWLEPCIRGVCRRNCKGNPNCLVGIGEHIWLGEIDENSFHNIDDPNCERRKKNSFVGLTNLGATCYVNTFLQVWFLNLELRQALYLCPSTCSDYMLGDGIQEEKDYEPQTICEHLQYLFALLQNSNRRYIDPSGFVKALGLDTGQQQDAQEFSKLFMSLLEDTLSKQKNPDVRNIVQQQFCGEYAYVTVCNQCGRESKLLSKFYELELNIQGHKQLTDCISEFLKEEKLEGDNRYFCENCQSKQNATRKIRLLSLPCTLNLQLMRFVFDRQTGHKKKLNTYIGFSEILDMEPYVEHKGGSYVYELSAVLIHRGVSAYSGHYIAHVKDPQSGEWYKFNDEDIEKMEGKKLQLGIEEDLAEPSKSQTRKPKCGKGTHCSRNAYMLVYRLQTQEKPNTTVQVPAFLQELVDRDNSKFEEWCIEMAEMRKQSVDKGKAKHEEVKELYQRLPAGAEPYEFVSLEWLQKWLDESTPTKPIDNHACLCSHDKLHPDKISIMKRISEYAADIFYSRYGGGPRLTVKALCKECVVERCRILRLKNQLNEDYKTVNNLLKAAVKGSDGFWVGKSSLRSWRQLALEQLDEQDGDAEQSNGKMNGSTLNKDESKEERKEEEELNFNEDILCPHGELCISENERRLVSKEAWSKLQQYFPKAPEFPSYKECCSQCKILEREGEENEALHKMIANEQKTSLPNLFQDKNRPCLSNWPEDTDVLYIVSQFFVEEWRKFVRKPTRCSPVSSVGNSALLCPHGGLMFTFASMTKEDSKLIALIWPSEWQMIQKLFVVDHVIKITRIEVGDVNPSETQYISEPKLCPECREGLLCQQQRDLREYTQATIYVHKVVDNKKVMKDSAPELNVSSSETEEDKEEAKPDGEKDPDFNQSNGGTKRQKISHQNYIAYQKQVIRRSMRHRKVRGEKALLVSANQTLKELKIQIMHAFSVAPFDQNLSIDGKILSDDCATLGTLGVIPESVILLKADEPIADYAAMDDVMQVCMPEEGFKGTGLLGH
How it was run: as §1

USP5 = molecular target: T4, USP5 (UniProt P45974)
T4 sequence (whole entry): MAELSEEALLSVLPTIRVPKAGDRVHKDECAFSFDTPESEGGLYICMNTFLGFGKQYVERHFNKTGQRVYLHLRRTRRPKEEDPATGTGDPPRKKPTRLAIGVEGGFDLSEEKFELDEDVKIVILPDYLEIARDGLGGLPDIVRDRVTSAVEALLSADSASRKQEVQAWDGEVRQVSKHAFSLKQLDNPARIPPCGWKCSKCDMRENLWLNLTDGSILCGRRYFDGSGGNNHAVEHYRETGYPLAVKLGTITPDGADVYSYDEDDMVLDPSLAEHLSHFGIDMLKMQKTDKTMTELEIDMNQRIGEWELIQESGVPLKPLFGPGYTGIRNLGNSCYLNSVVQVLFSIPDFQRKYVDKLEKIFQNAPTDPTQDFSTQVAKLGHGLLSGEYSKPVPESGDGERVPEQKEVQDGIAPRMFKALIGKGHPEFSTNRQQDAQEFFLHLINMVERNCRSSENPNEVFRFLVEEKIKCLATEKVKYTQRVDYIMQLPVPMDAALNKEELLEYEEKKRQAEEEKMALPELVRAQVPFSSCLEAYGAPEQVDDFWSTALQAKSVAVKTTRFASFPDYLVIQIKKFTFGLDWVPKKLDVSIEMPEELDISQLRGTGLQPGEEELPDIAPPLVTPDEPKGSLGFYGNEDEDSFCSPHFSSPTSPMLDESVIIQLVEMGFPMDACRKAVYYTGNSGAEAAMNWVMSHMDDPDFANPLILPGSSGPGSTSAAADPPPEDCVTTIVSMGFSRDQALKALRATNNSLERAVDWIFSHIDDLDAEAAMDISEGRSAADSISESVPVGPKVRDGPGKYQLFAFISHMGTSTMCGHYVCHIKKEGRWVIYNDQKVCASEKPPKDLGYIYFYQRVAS
How it was run: as §1

USP54 = USP54 (UniProt Q70EL1)
How it was run: as §1

USP7 = USP7 (UniProt Q93009)
How it was run: as §1

USP8 = molecular target: T5, USP8 (UniProt P40818)
T5 sequence (whole entry): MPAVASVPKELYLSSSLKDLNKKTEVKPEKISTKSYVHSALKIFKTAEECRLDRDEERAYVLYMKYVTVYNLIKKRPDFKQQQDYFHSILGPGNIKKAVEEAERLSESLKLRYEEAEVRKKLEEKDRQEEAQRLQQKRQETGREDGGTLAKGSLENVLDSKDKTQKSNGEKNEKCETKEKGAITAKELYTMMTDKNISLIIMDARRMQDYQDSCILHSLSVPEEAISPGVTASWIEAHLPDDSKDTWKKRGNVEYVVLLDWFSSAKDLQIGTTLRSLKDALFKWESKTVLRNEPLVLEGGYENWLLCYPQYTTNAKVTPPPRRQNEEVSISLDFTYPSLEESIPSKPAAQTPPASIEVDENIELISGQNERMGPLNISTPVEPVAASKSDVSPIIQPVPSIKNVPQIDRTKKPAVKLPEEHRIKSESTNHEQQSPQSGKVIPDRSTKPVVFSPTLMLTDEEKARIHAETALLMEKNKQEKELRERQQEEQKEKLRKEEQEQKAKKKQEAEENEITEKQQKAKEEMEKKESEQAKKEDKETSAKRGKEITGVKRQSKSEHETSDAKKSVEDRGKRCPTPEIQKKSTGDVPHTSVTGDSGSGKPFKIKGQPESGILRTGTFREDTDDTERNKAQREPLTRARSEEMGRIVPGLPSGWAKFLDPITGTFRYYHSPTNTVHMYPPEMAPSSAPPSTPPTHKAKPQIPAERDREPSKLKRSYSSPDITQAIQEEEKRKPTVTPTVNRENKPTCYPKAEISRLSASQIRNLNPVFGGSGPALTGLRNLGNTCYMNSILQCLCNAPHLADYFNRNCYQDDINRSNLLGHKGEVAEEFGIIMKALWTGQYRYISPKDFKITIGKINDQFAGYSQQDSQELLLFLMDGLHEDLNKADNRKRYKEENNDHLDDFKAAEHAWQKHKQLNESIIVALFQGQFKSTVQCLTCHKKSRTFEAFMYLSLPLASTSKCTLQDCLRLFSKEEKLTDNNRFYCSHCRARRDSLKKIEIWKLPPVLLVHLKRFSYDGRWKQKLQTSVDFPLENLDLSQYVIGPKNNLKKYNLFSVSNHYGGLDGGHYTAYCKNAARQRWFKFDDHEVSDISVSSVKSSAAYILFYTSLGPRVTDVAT
How it was run: as §1

USP9X = USP9X (UniProt Q93008)
How it was run: as §1

UniProt O00487 = molecular target: UniProt O00487
How it was run: as §1

Measured: log2 ratio of Biotin-Ahx-Ub-VS probe labelling

USP54, sequence (Q70EL1 whole entry): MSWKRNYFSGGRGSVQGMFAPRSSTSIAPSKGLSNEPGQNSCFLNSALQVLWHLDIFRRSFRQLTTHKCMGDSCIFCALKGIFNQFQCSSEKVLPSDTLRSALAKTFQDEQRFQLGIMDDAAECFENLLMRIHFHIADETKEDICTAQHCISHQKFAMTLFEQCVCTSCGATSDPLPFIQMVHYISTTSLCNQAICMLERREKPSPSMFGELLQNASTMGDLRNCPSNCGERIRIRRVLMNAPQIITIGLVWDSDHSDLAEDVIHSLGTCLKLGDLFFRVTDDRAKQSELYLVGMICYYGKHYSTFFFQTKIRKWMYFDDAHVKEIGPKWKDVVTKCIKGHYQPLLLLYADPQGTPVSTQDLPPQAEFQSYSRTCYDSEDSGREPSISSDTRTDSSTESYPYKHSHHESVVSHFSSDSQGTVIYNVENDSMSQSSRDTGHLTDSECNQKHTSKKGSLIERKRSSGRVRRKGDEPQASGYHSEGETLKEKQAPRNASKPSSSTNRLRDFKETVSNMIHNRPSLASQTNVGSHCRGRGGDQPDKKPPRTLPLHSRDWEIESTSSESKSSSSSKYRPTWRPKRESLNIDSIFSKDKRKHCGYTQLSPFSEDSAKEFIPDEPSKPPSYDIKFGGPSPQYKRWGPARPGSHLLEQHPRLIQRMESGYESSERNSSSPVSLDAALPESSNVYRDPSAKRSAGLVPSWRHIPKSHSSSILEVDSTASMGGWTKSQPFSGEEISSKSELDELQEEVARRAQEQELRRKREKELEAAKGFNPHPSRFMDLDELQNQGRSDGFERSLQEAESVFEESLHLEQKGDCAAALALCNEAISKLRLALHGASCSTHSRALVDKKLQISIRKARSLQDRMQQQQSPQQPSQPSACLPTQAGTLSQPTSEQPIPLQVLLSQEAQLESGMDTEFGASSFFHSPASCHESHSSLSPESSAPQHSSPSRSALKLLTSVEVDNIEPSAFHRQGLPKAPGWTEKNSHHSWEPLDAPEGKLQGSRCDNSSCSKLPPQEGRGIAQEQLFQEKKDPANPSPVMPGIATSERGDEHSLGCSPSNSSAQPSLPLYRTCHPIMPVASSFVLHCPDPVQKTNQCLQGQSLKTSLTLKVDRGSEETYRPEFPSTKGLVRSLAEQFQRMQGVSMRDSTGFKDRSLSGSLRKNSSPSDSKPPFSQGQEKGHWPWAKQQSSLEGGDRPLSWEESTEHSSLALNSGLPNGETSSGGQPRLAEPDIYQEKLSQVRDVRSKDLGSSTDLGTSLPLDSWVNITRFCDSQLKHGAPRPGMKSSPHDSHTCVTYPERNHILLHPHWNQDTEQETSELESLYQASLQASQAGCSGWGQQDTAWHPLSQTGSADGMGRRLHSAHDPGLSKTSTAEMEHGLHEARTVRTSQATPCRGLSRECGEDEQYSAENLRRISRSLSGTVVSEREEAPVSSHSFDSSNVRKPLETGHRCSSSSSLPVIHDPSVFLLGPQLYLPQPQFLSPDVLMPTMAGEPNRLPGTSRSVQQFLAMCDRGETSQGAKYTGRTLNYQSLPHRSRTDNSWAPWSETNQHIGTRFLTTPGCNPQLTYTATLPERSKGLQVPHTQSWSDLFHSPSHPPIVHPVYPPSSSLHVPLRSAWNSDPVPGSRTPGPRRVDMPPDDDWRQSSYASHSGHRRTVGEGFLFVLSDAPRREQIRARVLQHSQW
UniProt O00487, sequence (O00487 whole entry): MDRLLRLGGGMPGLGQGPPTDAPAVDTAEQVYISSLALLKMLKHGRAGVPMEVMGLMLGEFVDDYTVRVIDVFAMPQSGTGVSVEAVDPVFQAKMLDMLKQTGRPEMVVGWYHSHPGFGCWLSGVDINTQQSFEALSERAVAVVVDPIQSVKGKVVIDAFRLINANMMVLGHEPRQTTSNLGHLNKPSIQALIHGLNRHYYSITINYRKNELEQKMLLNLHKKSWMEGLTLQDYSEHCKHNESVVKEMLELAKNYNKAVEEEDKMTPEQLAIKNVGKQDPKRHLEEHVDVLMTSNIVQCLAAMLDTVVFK
USP9X, sequence (Q93008 whole entry): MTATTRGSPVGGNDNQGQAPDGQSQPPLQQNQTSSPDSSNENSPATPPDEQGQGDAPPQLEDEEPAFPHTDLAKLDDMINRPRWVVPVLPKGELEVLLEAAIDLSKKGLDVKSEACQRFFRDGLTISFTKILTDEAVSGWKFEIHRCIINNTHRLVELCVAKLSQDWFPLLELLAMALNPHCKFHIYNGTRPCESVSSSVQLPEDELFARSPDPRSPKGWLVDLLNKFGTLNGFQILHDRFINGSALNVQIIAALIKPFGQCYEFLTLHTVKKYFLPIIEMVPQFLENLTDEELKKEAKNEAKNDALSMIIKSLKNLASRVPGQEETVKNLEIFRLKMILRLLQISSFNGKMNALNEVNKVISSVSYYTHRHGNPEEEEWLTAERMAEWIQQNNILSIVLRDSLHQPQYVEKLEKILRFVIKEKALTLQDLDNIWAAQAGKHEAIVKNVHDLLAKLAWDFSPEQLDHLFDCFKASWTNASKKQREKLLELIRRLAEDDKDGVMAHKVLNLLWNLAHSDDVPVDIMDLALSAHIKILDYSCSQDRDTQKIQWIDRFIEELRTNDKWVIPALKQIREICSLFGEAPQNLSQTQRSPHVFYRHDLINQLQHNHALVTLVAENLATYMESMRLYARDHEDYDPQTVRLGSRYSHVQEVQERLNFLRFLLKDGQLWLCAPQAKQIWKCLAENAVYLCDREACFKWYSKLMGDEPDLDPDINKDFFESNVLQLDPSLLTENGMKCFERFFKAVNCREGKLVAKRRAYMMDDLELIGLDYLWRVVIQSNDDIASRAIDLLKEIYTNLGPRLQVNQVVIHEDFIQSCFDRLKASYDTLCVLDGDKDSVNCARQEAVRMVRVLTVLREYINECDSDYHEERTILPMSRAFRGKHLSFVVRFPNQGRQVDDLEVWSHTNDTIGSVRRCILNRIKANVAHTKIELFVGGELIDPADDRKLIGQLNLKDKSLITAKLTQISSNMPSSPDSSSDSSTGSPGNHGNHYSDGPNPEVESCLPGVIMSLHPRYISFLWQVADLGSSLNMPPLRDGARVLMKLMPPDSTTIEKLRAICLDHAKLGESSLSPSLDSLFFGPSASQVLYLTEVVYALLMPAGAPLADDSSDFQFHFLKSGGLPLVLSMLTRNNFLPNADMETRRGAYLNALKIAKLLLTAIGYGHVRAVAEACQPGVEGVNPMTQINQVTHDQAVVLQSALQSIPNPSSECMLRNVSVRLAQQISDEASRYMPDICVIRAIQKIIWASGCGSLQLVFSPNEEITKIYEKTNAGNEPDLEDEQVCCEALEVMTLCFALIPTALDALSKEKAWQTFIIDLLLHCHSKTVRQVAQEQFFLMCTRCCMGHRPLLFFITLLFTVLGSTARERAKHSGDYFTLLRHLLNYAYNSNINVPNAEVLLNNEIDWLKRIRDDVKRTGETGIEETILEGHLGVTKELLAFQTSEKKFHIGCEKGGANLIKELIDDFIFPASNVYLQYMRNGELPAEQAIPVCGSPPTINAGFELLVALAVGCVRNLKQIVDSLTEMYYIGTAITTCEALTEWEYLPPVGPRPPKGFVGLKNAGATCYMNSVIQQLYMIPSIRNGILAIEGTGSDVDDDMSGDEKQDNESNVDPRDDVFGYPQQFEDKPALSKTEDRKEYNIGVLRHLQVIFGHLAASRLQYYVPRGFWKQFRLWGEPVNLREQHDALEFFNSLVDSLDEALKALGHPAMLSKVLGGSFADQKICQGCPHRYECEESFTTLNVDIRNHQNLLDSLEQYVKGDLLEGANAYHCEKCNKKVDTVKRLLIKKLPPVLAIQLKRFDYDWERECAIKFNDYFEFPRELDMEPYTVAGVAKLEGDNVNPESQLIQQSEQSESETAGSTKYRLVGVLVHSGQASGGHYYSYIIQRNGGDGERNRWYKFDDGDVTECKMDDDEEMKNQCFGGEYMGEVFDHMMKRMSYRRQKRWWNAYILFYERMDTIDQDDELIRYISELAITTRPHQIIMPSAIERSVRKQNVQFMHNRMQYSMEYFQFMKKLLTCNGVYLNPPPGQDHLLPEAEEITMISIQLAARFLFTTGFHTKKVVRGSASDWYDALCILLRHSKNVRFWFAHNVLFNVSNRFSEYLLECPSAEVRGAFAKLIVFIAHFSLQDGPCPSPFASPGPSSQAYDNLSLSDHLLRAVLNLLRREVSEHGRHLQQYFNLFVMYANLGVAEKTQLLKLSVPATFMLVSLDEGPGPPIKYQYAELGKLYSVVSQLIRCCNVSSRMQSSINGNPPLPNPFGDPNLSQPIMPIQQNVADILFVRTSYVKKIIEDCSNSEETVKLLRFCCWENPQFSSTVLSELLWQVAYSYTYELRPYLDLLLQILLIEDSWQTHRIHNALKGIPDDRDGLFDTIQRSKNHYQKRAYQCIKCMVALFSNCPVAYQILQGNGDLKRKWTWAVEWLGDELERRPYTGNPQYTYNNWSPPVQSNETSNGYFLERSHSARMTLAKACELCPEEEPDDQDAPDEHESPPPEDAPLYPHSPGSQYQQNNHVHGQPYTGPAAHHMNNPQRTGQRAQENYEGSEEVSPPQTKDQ
USP46, sequence (P62068 whole entry): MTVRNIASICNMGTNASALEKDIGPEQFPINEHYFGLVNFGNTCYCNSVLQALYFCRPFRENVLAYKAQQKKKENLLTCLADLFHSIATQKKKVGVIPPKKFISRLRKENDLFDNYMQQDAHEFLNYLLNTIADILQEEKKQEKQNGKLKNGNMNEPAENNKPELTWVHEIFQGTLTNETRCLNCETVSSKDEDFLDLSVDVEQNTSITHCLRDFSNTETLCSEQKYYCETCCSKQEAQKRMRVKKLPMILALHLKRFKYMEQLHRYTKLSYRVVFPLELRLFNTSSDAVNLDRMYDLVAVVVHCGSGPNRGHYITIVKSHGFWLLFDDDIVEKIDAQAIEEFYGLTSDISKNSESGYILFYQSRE

CC(C)n1nccc1NC(=O)CCl
inactive: USP42 -0.0446 | USP46 0.0362 | USP47 -0.313 | USP48 -0.375 | USP5 0.00439 | USP54 0.614 | USP7 -0.278 | USP8 -0.493 | USP9X -0.225 | UniProt O00487 -0.188

CCc1c[nH]c(CNC(=O)CCl)n1.Cl
inactive: USP42 0.203 | USP46 -0.136 | USP47 -0.108 | USP48 -0.267 | USP5 -0.335 | USP54 0.304 | USP7 -0.288 | USP8 -0.335 | USP9X -0.236 | UniProt O00487 -0.193

Cc1ccc(CC(NC(=O)CCl)c2ccccn2)cc1.Cl (stereo not given)
inactive: USP42 -0.109 | USP46 0.168 | USP47 0.0361 | USP48 0.0528 | USP5 -0.125 | USP54 0.195 | USP7 -0.0773 | USP8 0.0199 | USP9X 0.139 | UniProt O00487 0.244
